According to the supplement of paper PMC11732987, “Enantioselective OTUD7B fragment discovery through chemoproteomics screening and high-throughput optimisation” (Communications Chemistry, 2025):

Assays:
Assay in all cases: log2 ratio of Biotin-Ahx-Ub-VS probe labelling (fragment/DMSO); higher = less target engagement (more negative = stronger competition), active = hit call of the paper (q ≤ 0.05, log2 ratio ≤ -1)
Conditions in all cases: compound concentration: 200 uM; treatment time: 3 h
ALG13 = target: T1, ALG13 (UniProt Q9NP73)
T1 sequence (whole entry): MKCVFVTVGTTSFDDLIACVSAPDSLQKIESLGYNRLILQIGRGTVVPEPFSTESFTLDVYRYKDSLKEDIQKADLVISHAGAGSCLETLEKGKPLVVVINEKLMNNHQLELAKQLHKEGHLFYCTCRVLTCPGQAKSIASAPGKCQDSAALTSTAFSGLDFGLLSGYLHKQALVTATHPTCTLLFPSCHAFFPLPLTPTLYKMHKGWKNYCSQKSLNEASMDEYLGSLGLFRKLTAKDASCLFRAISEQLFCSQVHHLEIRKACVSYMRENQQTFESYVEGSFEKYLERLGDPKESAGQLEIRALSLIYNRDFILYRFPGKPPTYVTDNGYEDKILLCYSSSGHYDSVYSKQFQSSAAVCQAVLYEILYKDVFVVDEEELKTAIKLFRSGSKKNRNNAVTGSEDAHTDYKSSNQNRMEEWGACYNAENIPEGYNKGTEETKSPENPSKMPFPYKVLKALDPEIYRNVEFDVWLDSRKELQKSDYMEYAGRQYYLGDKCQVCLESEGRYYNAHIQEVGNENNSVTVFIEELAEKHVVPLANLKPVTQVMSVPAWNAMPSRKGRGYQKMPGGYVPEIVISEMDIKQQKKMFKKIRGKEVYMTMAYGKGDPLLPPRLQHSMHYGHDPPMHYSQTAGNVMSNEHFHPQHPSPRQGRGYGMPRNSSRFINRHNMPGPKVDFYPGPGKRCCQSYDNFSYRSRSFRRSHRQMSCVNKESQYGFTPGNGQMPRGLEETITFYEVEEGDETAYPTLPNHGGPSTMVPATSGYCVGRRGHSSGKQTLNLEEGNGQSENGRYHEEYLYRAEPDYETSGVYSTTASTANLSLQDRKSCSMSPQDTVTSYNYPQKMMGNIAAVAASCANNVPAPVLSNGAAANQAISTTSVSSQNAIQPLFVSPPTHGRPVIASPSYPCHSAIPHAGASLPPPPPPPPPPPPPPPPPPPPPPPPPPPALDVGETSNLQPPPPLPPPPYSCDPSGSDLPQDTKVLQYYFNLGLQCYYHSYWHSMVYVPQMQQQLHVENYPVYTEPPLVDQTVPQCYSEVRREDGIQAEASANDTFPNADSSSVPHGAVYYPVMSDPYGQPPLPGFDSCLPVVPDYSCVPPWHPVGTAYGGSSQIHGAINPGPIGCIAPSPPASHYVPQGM
In short: (§1)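 Using Biotin-Ahx-Ub-VS at 0.5 µM final for 1 h, DUBs were labelled in HEK293T lysate (495 µg per sample) that had first been treated in triplicate with fragment at 200 µM or vehicle for 3 h. NeutrAvidin enrichment, LysC and trypsin digestion and diaPASEF LC-MS/MS followed. Spectronaut label-free quantities were global-median-normalised. Values are average log2 fragment/vehicle ratios by unpaired t-test, using proteins with ≥2 unique peptides.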

ATXN3 = ATXN3 (UniProt P54252)
Chain of ATXN3 (P54252 whole entry): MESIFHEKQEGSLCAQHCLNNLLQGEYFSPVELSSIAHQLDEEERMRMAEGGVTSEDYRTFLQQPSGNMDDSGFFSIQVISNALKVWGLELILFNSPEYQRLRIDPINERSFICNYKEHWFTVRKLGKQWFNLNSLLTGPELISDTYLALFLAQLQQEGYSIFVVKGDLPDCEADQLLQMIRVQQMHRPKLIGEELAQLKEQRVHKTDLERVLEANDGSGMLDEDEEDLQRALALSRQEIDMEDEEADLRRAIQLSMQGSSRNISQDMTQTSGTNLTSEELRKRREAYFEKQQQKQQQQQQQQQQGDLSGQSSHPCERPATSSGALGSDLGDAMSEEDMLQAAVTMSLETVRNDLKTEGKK
In short: as §1

BAP1 = target: T2, BAP1 (UniProt Q92560)
T2 sequence (whole entry): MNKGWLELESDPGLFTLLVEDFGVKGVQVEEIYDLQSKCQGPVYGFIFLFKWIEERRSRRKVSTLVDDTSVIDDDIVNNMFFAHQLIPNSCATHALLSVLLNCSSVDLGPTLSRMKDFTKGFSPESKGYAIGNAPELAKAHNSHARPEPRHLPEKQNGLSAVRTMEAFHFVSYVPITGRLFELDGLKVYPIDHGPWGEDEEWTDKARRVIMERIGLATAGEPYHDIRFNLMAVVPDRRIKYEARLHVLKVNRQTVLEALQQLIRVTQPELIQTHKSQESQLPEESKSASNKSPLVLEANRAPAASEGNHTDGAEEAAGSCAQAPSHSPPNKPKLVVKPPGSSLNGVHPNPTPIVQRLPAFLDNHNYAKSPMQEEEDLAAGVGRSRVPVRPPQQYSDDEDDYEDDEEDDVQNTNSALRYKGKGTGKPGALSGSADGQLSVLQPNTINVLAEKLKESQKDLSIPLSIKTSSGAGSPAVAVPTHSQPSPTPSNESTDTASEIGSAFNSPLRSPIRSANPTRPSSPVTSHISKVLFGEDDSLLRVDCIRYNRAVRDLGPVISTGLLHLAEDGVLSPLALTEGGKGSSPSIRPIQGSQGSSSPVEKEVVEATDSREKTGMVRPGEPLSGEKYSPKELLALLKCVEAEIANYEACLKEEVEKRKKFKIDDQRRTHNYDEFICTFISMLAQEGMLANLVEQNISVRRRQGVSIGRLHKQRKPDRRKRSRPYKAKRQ
In short: as §1

EIF3F = EIF3F (UniProt O00303)
Chain of EIF3F (O00303 whole entry): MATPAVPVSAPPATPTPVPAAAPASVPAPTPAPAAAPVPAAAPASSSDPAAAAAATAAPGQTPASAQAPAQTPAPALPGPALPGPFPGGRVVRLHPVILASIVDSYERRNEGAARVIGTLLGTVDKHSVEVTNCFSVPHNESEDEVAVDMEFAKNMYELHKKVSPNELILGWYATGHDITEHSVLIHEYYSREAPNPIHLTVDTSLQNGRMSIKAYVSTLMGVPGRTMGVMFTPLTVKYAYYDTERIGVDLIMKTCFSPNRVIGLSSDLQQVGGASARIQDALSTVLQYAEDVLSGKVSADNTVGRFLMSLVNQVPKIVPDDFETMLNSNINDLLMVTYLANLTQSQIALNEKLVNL
In short: as §1

EIF3H = EIF3H (UniProt O15372)
Chain of EIF3H (O15372 whole entry): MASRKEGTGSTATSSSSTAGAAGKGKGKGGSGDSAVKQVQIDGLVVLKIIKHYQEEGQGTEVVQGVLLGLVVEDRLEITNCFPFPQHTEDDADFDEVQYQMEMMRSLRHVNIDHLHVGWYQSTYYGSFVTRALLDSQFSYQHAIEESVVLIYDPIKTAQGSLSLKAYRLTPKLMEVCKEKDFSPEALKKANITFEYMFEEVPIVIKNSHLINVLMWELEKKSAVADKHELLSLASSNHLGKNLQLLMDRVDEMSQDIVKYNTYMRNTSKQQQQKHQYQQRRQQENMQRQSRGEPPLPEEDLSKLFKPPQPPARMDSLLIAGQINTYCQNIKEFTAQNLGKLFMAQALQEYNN
In short: as §1

FAM105A = target: T3, FAM105A (UniProt Q9NUU6)
T3 sequence (whole entry): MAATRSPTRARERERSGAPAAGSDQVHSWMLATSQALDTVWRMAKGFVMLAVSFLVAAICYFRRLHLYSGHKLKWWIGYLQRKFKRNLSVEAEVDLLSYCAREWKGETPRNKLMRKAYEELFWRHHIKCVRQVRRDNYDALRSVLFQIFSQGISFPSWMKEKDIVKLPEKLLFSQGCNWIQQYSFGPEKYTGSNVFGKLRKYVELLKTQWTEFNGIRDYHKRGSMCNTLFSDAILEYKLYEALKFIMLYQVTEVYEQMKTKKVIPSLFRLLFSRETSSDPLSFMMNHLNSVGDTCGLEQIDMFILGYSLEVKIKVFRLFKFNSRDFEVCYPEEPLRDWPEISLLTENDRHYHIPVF
In short: as §1

OTUB1 = OTUB1 (UniProt Q96FW1)
Chain of OTUB1 (Q96FW1 whole entry): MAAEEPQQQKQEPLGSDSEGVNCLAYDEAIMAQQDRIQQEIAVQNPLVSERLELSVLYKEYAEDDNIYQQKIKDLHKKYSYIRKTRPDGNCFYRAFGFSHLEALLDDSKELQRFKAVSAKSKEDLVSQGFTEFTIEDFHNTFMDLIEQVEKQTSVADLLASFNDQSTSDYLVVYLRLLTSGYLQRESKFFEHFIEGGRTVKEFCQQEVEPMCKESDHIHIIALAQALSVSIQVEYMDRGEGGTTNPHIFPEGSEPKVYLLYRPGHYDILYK
In short: as §1

OTUD4 = target: T4, OTUD4 (UniProt Q01804)
T4 sequence (whole entry): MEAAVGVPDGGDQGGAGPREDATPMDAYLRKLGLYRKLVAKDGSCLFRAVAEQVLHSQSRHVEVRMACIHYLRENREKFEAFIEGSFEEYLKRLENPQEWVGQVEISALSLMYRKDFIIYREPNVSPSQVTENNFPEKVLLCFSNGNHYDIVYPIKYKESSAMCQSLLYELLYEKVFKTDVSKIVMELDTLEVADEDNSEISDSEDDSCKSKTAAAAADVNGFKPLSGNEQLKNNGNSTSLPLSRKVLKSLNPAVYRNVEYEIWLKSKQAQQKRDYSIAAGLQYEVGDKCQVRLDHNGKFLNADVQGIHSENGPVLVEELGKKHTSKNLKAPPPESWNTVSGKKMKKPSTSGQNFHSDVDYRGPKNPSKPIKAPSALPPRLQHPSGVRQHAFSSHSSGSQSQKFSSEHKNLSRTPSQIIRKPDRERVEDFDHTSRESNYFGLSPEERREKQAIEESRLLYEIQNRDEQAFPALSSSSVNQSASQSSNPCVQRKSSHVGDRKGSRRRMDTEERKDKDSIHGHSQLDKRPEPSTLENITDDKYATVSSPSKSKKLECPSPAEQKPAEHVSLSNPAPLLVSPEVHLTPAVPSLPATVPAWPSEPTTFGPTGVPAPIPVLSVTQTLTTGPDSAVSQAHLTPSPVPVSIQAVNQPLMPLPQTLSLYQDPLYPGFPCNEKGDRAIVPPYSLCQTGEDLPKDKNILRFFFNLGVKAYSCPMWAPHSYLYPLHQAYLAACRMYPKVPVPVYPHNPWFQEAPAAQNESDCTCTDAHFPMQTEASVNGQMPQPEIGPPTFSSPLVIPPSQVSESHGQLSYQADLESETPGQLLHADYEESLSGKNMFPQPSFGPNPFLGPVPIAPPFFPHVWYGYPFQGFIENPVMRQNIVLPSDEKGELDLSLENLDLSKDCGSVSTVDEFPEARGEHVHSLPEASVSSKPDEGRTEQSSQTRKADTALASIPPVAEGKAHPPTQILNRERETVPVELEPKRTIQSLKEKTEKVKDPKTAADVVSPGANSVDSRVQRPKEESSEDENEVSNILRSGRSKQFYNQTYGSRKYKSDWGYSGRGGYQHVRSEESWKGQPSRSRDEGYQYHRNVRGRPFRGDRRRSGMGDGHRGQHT
In short: as §1

OTUD5 = target: T5, OTUD5 (UniProt Q96G74)
T5 sequence (whole entry): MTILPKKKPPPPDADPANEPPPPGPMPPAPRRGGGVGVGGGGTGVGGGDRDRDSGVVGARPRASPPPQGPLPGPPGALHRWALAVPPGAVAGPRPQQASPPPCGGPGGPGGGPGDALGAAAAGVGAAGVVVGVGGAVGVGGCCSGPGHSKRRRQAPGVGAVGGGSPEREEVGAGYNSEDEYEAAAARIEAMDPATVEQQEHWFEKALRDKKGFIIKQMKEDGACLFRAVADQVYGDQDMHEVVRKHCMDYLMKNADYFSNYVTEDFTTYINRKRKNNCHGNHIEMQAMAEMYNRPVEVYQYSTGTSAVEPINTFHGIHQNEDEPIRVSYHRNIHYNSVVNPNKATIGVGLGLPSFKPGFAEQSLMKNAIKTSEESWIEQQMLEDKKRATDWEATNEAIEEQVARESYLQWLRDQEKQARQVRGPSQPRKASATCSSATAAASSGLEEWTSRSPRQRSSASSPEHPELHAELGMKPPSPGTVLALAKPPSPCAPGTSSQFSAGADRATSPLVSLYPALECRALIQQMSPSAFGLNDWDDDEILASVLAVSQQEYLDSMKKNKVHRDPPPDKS
In short: as §1

Measured: log2 ratio of Biotin-Ahx-Ub-VS probe labelling

O=C(CCl)N1CCOCC1C1CC1 (centres undefined)
inactive: ATXN3 -0.209 | BAP1 -0.299 | EIF3F -0.527 | EIF3H 0.16 | FAM105A 0.635 | OTUB1 -0.181 | OTUD4 -0.865 | OTUD5 -0.313
active: ALG13 -1.36
